Measured values as given in PubChem BioAssay (NCI).
The panel holds about 79,000 compounds, 15% with a hit somewhere; the sample as a whole holds those more often. Values without a mark were called inactive. Active and inactive are the calls of the source. Rule as the data show it: active = growth inhibition above about 70%; inactive = the rest.

What was measured:
[1] = NCI Yeast Anticancer Drug Screen. Data for the rad50 strain (AID 155);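 also: 0% = growth of vehicle-only cultures of the same strain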; details: S. cerevisiae rad50 strain growth inhibition; at 50.0 µM; active compounds read high
Method in brief: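 Readout: growth inhibition relative to vehicle-treated cultures. Compound exposure was carried out in a genetically defined yeast strain deficient in DNA damage repair.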

[2] = NCI Yeast Anticancer Drug Screen. Data for the mec2-1 strain (AID 157); details: S. cerevisiae mec2-1 strain, at 50.0 µM, active compounds read high
Method in brief: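 Test agents were screened against the mec2-1 yeast strain, with defined DNA repair or cell cycle alteration. Growth was scored as inhibition against vehicle-only controls.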

[3] = NCI Yeast Anticancer Drug Screen. Data for the sgs1 mgt1 strain (AID 161);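 also: 0% = growth of cultures given vehicle only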; details: S. cerevisiae sgs1 mgt1 strain, at 50.0 µM, active compounds read high
Method in brief: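 Test agents were incubated with a DNA-repair-mutant yeast strain. Growth was then read and compared against vehicle-treated controls.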

[4] = NCI Yeast Anticancer Drug Screen. Data for the cln2 rad14 strain (AID 165);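 also: 0% = growth equal to vehicle treated cultures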; details: S. cerevisiae cln2 rad14 strain, at 50.0 µM, active compounds read high
Method in brief: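 Growth of compound-exposed yeast (cln2 rad14 genotype) measured and expressed as inhibition relative to vehicle.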

[5] = NCI Yeast Anticancer Drug Screen. Data for the bub3 strain (AID 167); details: S. cerevisiae bub3 mutant strain, at 50.0 µM, active compounds read high
Method in brief: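 Readout: yeast growth inhibition, expressed relative to vehicle-only wells. The test organism is a mutant strain from a panel with lesions in DNA repair or checkpoint genes.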

[6] = NCI Yeast Anticancer Drug Screen. Data for the mlh1 rad18 strain (AID 175); details: S. cerevisiae mlh1 rad18 strain growth inhibition; at 50.0 µM; active compounds read high
Method in brief: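 In this whole-cell yeast screen, a strain with altered DNA damage repair is challenged with compound, and its growth is measured against matched vehicle-treated controls.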

Structure (SMILES) | growth inhibition [1] [%] | growth inhibition [2] [%] | growth inhibition [3] | growth inhibition [4] [%] | growth inhibition [5] [%] | growth inhibition [6]
O=C(/C=C/c1ccccc1)Nc1ccc([N+](=O)[O-])cc1Cl | 4.75 | 10.7 | 12% | -1.95 | 26.2 | 18.5%
O=C(CC(=O)c1ccccc1)Nc1cccnc1 | -21.2 | 8.9 | -0.3% | -21.2 | -1.8 | -6.95%
COc1cc(-c2cc(O)c(-c3ccc4ccccc4n3)c(=O)[nH]2)cc(OC)c1OC | 6.75 | 14.6 | 1.6% | 11.8 | -27.1 | 23.4%
Cc1nc(NCc2ccco2)nc(NCc2ccco2)c1[N+](=O)[O-] | -14.7 | -18.6 | -5.85% | -22.6 | 27.7 | -13.1%
CN(c1ccccc1)S(=O)(=O)c1ccc([N+](=O)[O-])cc1 | -13.4 | -52.7 | 6.75% | -7.1 | 21.8 | -5.45%
Cc1ccc(N2[C@H]3CCCN3c3ccc(C)cc3[C@@H]2C(F)(F)F)cc1 | 16.3 | 0.8 | 29.5% | -2.25 | -15.5 | 2%
Nc1ccc(C(=O)O)cc1[N+](=O)[O-] | -0.85 | -4.65 | -3.7% | -14.6 | 2.15 | -1.5%
CCN1CCCN(CC)C1=O | 6.1 | 4.15 | -4.4% | -30.4 | -0.45 | 0.1%
COC(=O)C1=C(C(=O)OC)C(=Nc2ccccc2)c2ccccc2C1=O | 46.8 | 35.3 | 74.2% (active) | 8.2 | 51.4 | 90.6% (active)
Cc1ccc(C(=O)C[n+]2ccccc2)c(O)c1 | -5.45 | -9.9 | 8.85% | -38 | 4.65 | 14.1%
CCCCC(O)C(=O)NCCC(=O)c1ccccc1 (stereo not drawn) | -7.1 | 5.95 | 3.45% | 22.9 | 14.1 | 20.4%
CC1=CC(C)(C)SC(=S)N1 | 24.9 | 5.3 | 19.8% | -60.6 | -3.35 | 29.3%
O=C1OC(C2Cc3cc4c(cc3C2=O)CCC4)c2ccccc21 (stereo not drawn) | -33.1 | -25.4 | -7.75% | -2.55 | -18.9 | -13.4%
COc1cccc(C2=NC(C(C)C)CO2)c1OC (stereo not drawn) | -11.3 | -16.4 | -15.8% | 19.9 | -8.35 | -4.35%
Cc1ccc(S(=O)(=O)N2CCC2c2ccccc2)cc1 (stereo not drawn) | 4.55 | -3.8 | -17.9% | -3.85 | -17.9 | -24.9%
C[N+]([O-])(Cc1ccccc1)c1ccccc1 (stereo not drawn) | -3.6 | -16.3 | -15.2% | -20.9 | -26.8 | 1.75%
CC(=O)Nc1ccc(S(=O)(=O)N/N=C/c2ccco2)cc1 | 23.1 | 1.2 | 5.7% | -30.6 | 4.1 | 33.6%
COc1ccc(S(=O)(=O)N/N=C/c2cc(I)cc([N+](=O)[O-])c2O)cc1 | 15.1 | 0.6 | 9.85% | 8 | -3.85 | 2.5%
CCCCCC#CC1OC1(C)C (stereo not drawn) | -2.1 | -8.05 | -2.8% | -27 | 5.95 | -12.2%

Structure (SMILES) | growth inhibition [1] [%] | growth inhibition [2] [%] | growth inhibition [3] | growth inhibition [4] [%] | growth inhibition [5] [%] | growth inhibition [6]
Nc1ccc(C(=O)O)cc1O | 13.7 | 14.2 | 13.9% | 20.4 | 9.65 | -7%
Oc1nc2nc[nH]n2c1N=Nc1ccccc1 | -22.7 | -12.9 | -7.5% | -12.5 | 10.3 | 6.9%
COc1ccc(C(O)C(c2ccc(OCc3ccccc3)cc2)c2ccc(OCc3ccccc3)cc2)cc1 (stereo not drawn) | 1.05 | -27.9 | -5.15% | -4.25 | -29.2 | -22.4%
CN1CCC=C(COC(=O)C(C)(C)C)C1 | 1.8 | 4.9 | -10.9% | 7.45 | 5.45 | 18.4%
CCc1cccc(C)c1NC(=O)C(=O)CC(=O)CCCO | -37.6 | 21.7 | 27.6% | -27.9 | 0.05 | 25.4%
CCOC(=O)NNC(=O)C1CSC(c2ccccc2)N1C(C)=O (stereo not drawn) | -52.5 | -13.4 | -27.1% | 10.5 | 1.85 | -22.3%
Cc1ccc(C(=O)c2c[nH]c(=O)[nH]c2=O)cc1 | 9.45 | -20.2 | -6.7% | -6.5 | -3.05 | -21.9%
Cn1c(=O)c2c(nc(Cl)n2C)n(C)c1=O | 42.5 | 14.5 | -16.1% | -29.3 | -7.65 | 28.9%
Cc1ccc(C(CS(=O)(=O)c2ccc(C)cc2)c2ccccc2)cc1 (stereo not drawn) | 0.5 | 6.15 | -7.8% | -20.1 | 1.7 | -19.9%
CCC(C(N)=O)C(C)(C)C (stereo not drawn) | -0.15 | -12.2 | -4.7% | 7.3 | 12.3 | -1.2%
Cc1c(C)n2c(=O)n(-c3ccccc3)c(=O)n2c1=O | -38 | -27.1 | -5.55% | -27.2 | -7.75 | -1.85%
C=C(Br)CNC(=O)Nc1ccc(Cl)c(Cl)c1 | -0.3 | 16.1 | 21.4% | 5.7 | 22.6 | -86.2%
Cc1ccc(S(=O)(=O)/N=C/[N-][n+]2cccc(C)c2)cc1 | 3.6 | 8.8 | 4.4% | -14.6 | 0.45 | -4.2%
O=c1[nH][nH]c(=O)c2c1nc(SCc1ccc(Br)cc1)n2Cc1ccccc1 | 16.9 | 0.3 | -7.95% | 1.85 | -2.35 | 3.8%
OCC1OC(n2nc(-c3ccccc3)nc2-c2cnccn2)C(O)C(O)C1O (stereo not drawn) | -37.4 | -35.8 | -31.4% | 3.65 | -46.1 | -43.5%
OC(Cc1cccnc1)(c1ccccc1)c1ccccc1 | -0.3 | -40.4 | -16.7% | -21.5 | -13.9 | -0.4%
CCCCCCC1OCCC(C)O1 (stereo not drawn) | 7.6 | 5.95 | 16.9% | -10.3 | -22.4 | 12.9%
Cc1ccccc1NC(=O)CC(=O)NNC(Sc1ccccc1)c1cc(N=Nc2ccc(Br)cc2)ccc1O (stereo not drawn) | 19.3 | 14.1 | 27.1% | -3.95 | 17.9 | 18.9%
C=C(CBr)CCCCC | 65.1 | 23.3 | 62.6% | 14.1 | 29.8 | 0.55%
